This is a sample that favours compounds with a hit; in the whole collection about 3.5% have one here.
GPR151 ag: activates the human receptor GPR151. Q8TDV0. PathHunter beta-arrestin GPR151 cells, luminescence. activation, % at 11.2 µM. 1% of 650,000 active. AID 1508602; in the data active means activation above about 4.9%;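 further: 0% = median of compound wells and 100% = cells with positive control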
TEAD-YAP inh: TEAD-YAP interaction inhibition | HEK-TIYL cells, TEAD-Gal4/YAP UAS-luciferase luminescence | inhibition, % at 9.12 µM | 1.4% of 640,000 active; in the data active means inhibition above about 32%;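 further: 0% = median of test compound wells and 100% = reference inhibitor wells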
FBW7 activator: activators of human E3 ligase FBW7 | Q969H0 | AlphaScreen FBW7–phospho-cyclin E peptide binding, activator screen | normalized activity (activation), % at 26.1 µM | 0.13% of 650,000 active | AID 1259310; in the data active means normalized activity above about 1.9%;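 further: purified mutant Fbw7 with reduced substrate affinity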
MITF inh: blocks human microphthalmia-associated transcription factor | 0.91% of 650,000 active | O75030 | inhibition, % at 2.6 µM | AID 1259374 | AlphaScreen MITF homodimerization, bead proximity signal; in the data active means inhibition above about 50%;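 further: 0% = vehicle wells with protein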
Target sequence (O75030 whole entry, looked up): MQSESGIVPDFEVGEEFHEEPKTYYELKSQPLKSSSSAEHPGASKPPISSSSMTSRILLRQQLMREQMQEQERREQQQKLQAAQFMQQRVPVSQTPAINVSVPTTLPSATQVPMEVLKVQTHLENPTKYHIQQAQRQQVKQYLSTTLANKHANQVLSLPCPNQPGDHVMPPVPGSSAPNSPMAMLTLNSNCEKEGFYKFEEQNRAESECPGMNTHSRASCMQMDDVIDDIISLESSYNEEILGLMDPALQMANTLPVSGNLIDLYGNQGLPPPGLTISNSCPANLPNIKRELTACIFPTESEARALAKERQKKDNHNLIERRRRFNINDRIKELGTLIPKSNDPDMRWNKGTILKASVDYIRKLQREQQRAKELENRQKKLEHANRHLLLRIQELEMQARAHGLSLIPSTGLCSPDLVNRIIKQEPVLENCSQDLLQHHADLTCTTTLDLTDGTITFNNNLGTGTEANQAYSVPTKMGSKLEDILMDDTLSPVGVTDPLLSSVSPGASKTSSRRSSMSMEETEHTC
Numbers without * were called inactive.

CCc1ccc(C(=O)Nc2nc3ccccc3s2)cc1 was read as GPR151 ag -5, TEAD-YAP inh 50*, FBW7 activator 0 and MITF inh -2.
Screening Cc1noc(C)c1S(=O)(=O)N1CCN(Cc2nc(C(C)(C)C)cs2)CC1 returned GPR151 ag 2, TEAD-YAP inh 0, FBW7 activator 0 and MITF inh 0.
COc1ccc(-c2ncc(C(N)=O)s2)cc1 was read as GPR151 ag -7, TEAD-YAP inh 49*, FBW7 activator 0 and MITF inh -6.
`COc1ccc(OC)c(Nc2ncnc3c2cnn3-c2cccc(C)c2)c1` gave GPR151 ag 0, TEAD-YAP inh 42*, FBW7 activator 0 and MITF inh -8.
`Cc1ccc(-c2cn3c(n2)sc2cc(C)ccc23)cc1` gave GPR151 ag -4, TEAD-YAP inh 78*, FBW7 activator 1 and MITF inh -5.
For CCn1c(=O)cc(SCC(=O)NC(C)C)c2ccccc21 the results were GPR151 ag 0, TEAD-YAP inh 4, FBW7 activator 0 and MITF inh 2.
CCc1ccc(C(Nc2ccccn2)c2ccc3ccc(C)nc3c2O)cc1 (stereo not drawn) was read as GPR151 ag 3, TEAD-YAP inh 23, FBW7 activator 0 and MITF inh 22.
COCCCNC(=O)CSc1nc2cc(OC)c(OC)cc2c2nc(C)nn12 was read as GPR151 ag -1, TEAD-YAP inh -16, FBW7 activator 0 and MITF inh -4.
CCCn1ccc2c(OCC(=O)Nc3ccc(OC)c(OC)c3)cccc2c1=O was read as GPR151 ag 0, TEAD-YAP inh 38*, FBW7 activator 0 and MITF inh 15.
CNc1cc(-c2cnn(C)c2)nc(Nc2ccc(-n3nc(C)nc3C)cc2)n1 was read as GPR151 ag -2, TEAD-YAP inh 18, FBW7 activator 0 and MITF inh 10.
Screening O=S(=O)(NCc1ccncc1)c1ccc(Cl)c(Cl)c1 returned GPR151 ag 2, TEAD-YAP inh 36*, FBW7 activator 0 and MITF inh 8.
Screening O=C(NCCc1ccccc1)c1ccc(OC2CCN(C(=O)Cn3cncn3)CC2)cc1 returned GPR151 ag 0, TEAD-YAP inh 76*, FBW7 activator 0 and MITF inh 0.
Screening CCOc1ccc2nc(SCC(=O)Nc3ccc([N+](=O)[O-])cc3OC)c(C#N)cc2c1 returned GPR151 ag 0, TEAD-YAP inh 11, FBW7 activator 0 and MITF inh -9.
`Cc1c(Nc2ccc(/C=C3\C(=O)Nc4ccccc43)cc2)c(=O)n(-c2ccccc2)n1C` gave GPR151 ag 1, TEAD-YAP inh 54*, FBW7 activator 0 and MITF inh 5.
O=C(OCCN1CCOCC1)c1ccc(O)c(O)c1 was read as GPR151 ag 1, TEAD-YAP inh 4, FBW7 activator 0 and MITF inh 17.
COC(=O)c1ccc2c(c1)N=C(C)c1cc(C)ccc1S2 was read as GPR151 ag -1, TEAD-YAP inh -8, FBW7 activator 0 and MITF inh 6.
For N#CC1(C#N)[C@H](c2ccccc2I)[C@@H](C(=O)c2ccccc2)N2c3ccc(Cl)cc3C=C[C@@H]21 the results were GPR151 ag -1, TEAD-YAP inh 3, FBW7 activator 0 and MITF inh 16.
For CCn1c(=N)n(CC(=O)c2ccc(Br)cc2)c2ccccc21 the results were GPR151 ag -1, TEAD-YAP inh -28, FBW7 activator 3.4* and MITF inh -6.
`Cc1cc(C)cc(NC(=O)C23CCC(C)(C(=O)C2)C3(C)C)c1` (stereo not drawn) gave GPR151 ag 1, TEAD-YAP inh 9, FBW7 activator 0 and MITF inh 4.
COc1ccc(OC)c(C2CC(=O)c3c([nH]c(C(=O)OC(C)C)c3C)C2)c1 (stereo not drawn) was read as GPR151 ag 1, TEAD-YAP inh 50*, FBW7 activator 0 and MITF inh 0.
NC(=O)C1CCN(Cn2nc(-c3ccccc3)n(-c3ccccc3)c2=S)CC1 was read as GPR151 ag 1, TEAD-YAP inh 1, FBW7 activator 0 and MITF inh -7.
For O=C(Cc1ccc(F)cc1)Nc1cc(-n2ccnc2-c2ccccc2)ccn1 the results were GPR151 ag -1, TEAD-YAP inh 39*, FBW7 activator 0 and MITF inh -6.
For OCCNc1nc(Nc2ccc(-n3ccnc3)cc2)nc2c1ncn2-c1ccccc1 the results were GPR151 ag 0, TEAD-YAP inh 42*, FBW7 activator 0 and MITF inh 8.
`COc1ccc(COC(=O)C2=C(C)NC(=O)NC2c2ccc(C)cc2)cc1` (stereo not drawn) gave GPR151 ag -1, TEAD-YAP inh 22, FBW7 activator 0 and MITF inh -8.
COc1ccc(N2CN=c3s/c(=C\c4ccccc4O)c(=O)n3C2)cc1 was read as GPR151 ag 0, TEAD-YAP inh 2, FBW7 activator 0 and MITF inh 0.
`C[C@@H](OCc1ccccc1)[C@@H]1NC(=O)[C@H]2CN(C(=O)c3cc(F)c(F)cc3F)CCN2C1=O` gave GPR151 ag 0, TEAD-YAP inh 11, FBW7 activator 1 and MITF inh 18.
`CCOC(=O)c1ccc(NS(=O)(=O)c2ccc(OCC(=O)OC)c(Cl)c2)cc1` gave GPR151 ag -1, TEAD-YAP inh -1, FBW7 activator 1 and MITF inh 12.
`COCC(=O)N1CCCC(N2CCN(c3ccccc3OC)CC2)C1` (stereo not drawn) gave GPR151 ag 0, TEAD-YAP inh 0, FBW7 activator 0 and MITF inh -2.
Screening CCOC(=O)c1c(NC(=O)CSc2nnc(CNC(=O)c3ccc(C)c(C)c3)n2C)sc2c1CCC2 returned GPR151 ag 2, TEAD-YAP inh -8, FBW7 activator 0 and MITF inh 1.
Screening COc1ccc(C(=O)Cc2ccc(OC)c(OC)c2)c(OC)c1 returned GPR151 ag 4, TEAD-YAP inh -2, FBW7 activator 0 and MITF inh -5.
Screening COCCNc1ccc2ncc(-c3ccc(O)c(OC)c3)n2n1 returned GPR151 ag 1, TEAD-YAP inh 55*, FBW7 activator 0 and MITF inh -2.
Cc1cnc(Nc2ccc(-n3ccnc3)cc2)nc1Nc1ccc2c(c1)OCO2 was read as GPR151 ag -2, TEAD-YAP inh 60*, FBW7 activator 0 and MITF inh 2.
Screening C#CCOc1ccc2c(c1)c(C(=O)OCC)c(C)n2C returned GPR151 ag 2, TEAD-YAP inh 10, FBW7 activator 0 and MITF inh -1.
Screening O=C1/C(=C/c2ccco2)SC(=S)N1c1cccnc1 returned GPR151 ag -2, TEAD-YAP inh -11, FBW7 activator 0 and MITF inh 68*.
For Cc1ccccc1-c1ccc(N2CCN(S(C)(=O)=O)CC2)nn1 the results were GPR151 ag -9, TEAD-YAP inh 45*, FBW7 activator 0 and MITF inh -10.
Screening Fc1ccc(Nc2nc3nonc3n3nnnc23)cc1 returned GPR151 ag -6, TEAD-YAP inh 46*, FBW7 activator 0 and MITF inh 6.

Compound activity: PubChem, The Scripps Research Institute Molecular Screening Center
